Results on 53 compounds are retold here after PubChem BioAssay (NCATS).

Molecules are shown by their SMILES. Records with an inconclusive call do not appear. The source made the active and inactive calls. The call rests on the fitted dose curve; in most records, active means well fitted curve in the direction sought with a large enough effect; inconclusive means small, poorly fitted or top-dose-only effect, or another doubt; inactive means no such curve, though single readings can be large; an effect the other way counts as inactive or inconclusive.

Assay [1] deals with Metallo-beta-lactamase type 2 (Klebsiella pneumoniae) (UniProt C7C422). Put plainly: qHTS to identify inhibitors of the New Delhi Metallo-beta-lactamase (NDM): assay validation screen against the NCATS LOPAC Collection (AID 1794843).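 Further: nitrocefin turnover by NDM-1 measured as 485 nm absorbance at plateau; series mostly up to about 38 µM.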 The method in brief: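 Enzyme 2 nM final, 50 mM HEPES pH 7.0, 1 uM ZnSO4, 0.01% Tween20; cpds in DMSO, preincub w/ enzyme; + nitrocefin (50 uM stock); A485 at plateau; no-enzyme column as blank.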

The target of assay [2] is Phospholipid hydroperoxide glutathione peroxidase GPX4 (Homo sapiens) (UniProt P36969). Put plainly: Primary qHTS Assay for Inhibitors of Recombinant Selenoprotein Glutathione Peroxidase 4 (GPX4) (AID 1845192). Further: nearly all actives have a fitted effect of over 65% in size. Further: potency means the concentration at half of the fitted maximal effect. The method in brief:
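NADPH consumption, followed by fluorescence at 340/450 nm between 0 and 15 min, reports GPX4 activity via coupled glutathione reductase (100 nM). Enzyme 200 nM was pre-exposed to compound 30 min; 0.5 mM cumene hydroperoxide and 1 mM GSH served as substrates.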

Assay [3] has as its target Glutathione peroxidase 1 (Homo sapiens) (UniProt P07203). Put plainly: Primary qHTS Assay for Inhibitors of Recombinant Selenoprotein Glutathione Peroxidase 1 (GPX1) (AID 1845191). Further: nearly all actives have a fitted effect of over 65% in size. Further: potency means the concentration at half of the fitted maximal effect. The method in brief: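 10 nM GPX1 + cpd, 30 min RT; start w/ 1 mM GSH, 0.5 mM cumene hydroperoxide, 0.5 mM NADPH, 100 nM GR, 0.01% BSA; buffer 50 mM Tris-HCl pH 7.5, 2 mM EDTA, 150 mM NaCl; Fl 340/450, 0 & 15 min.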

The target in assay [4] is Luciferin 4-monooxygenase (Photinus pyralis) (UniProt P08659). Put plainly: Primary firefly luciferase (FLuc) qHTS assay for identification of artifact compounds. (AID 1845220). Further: nearly all actives have a fitted effect of over 60% in size. The gist of the method: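 FLuc 10 nM; luciferin 10 uM; ATP 10 uM; Tris-acetate pH 7.6, Mg-acetate 10 mM; 15 min RT preincubation; 5 min reaction; luminescence.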
Assay [5] can be described thus: Primary fluorescence-based thiol-reactive (MSTI) qHTS assay for identification of artifact compounds. (AID 1845221).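 Further: series mostly up to about 54 µM; thiol-reactive compounds lower the probe fluorescence signal; nearly all actives have a fitted effect of over 65% in size.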 The method in brief:
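A multi-concentration qHTS design tested compounds against 4 uM MSTI, pH 7.4 phosphate-buffered saline. Plates were protected from light for 1 h at room temperature before imaging fluorescence.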

Assay [6] deals with Nanoluciferase (engineered Oplophorus gracilirostris luciferase). Put plainly: Primary Nanoluciferase (NLuc) qHTS assay for identification of artifact compounds. (AID 1845222).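 Further: NLuc secreted into diluted conditioned medium of S16 cells; series mostly up to about 54 µM.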 The method in brief: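 NLuc from S16 cell medium (1:55) plus test compounds, 15 min, room temperature. Luminescence after Nano-Glo (1:100) addition, 5 min.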

Glutathione peroxidase 1 (Homo sapiens), sequence (P07203 whole entry, looked up): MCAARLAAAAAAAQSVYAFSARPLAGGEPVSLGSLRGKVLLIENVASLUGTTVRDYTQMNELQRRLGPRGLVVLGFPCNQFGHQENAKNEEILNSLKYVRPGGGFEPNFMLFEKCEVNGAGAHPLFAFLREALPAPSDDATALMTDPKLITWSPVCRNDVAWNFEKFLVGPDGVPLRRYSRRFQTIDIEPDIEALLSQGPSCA
Metallo-beta-lactamase type 2 (Klebsiella pneumoniae), sequence (C7C422 whole entry, looked up): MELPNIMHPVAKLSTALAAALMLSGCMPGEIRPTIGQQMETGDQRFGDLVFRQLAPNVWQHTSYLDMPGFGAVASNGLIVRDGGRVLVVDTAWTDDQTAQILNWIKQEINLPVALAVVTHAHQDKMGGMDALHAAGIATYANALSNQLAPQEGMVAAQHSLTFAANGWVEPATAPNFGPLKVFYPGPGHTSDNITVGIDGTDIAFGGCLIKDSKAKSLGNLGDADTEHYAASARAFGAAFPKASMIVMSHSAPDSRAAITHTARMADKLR
Phospholipid hydroperoxide glutathione peroxidase GPX4 (Homo sapiens), sequence (P36969 whole entry, looked up): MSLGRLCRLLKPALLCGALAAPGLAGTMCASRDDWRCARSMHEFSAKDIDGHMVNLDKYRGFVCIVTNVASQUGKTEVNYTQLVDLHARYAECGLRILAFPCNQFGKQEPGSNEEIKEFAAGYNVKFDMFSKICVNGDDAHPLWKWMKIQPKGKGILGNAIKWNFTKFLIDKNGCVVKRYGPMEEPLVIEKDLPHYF

Turning to `O=c1[nH]c2cc(C(F)(F)F)ccc2n1-c1cc(C(F)(F)F)ccc1O`, the Potency result in assay [1] and in assay [2] was “inactive” each time.

For the compound `CNC(=O)c1c(I)c(NC(=O)CCCCC(=O)Nc2c(I)c(C(=O)O)c(I)c(C(=O)NC)c2I)c(I)c(C(=O)O)c1I`, the Potency entry in assay [3] and in assay [2] was “inactive” in each case.

On to `CSc1ccccc1N1CCN(CCCCCC(=O)NC2CCCc3ccccc32)CC1` (centres undefined), for which the Potency result in assay [3] and in assay [2] was “inactive” each time.

As for `N.N.N.N.N.N.N.N.N.N.N.N.N.N.O.O.[Ru+4].[Ru+5].[Ru+5]`, the Potency result in assay [3] and in assay [2] was “inactive” in each case.

Regarding `COc1cccc(C(=O)NCCN2CCN(c3ccc(Cl)cc3)CC2)c1`, the Potency entry in assay [1] and in assay [2] was “inactive” each time.

For the compound `C=CC(C)=C[C@@]1(C)SC(=O)C(C)=C1O`, the Potency entry in assay [1] and in assay [2] was “inactive” in each case.

For `CC(C(=O)O)c1ccc(C(=O)c2ccccc2)s1` (centres undefined), the Potency entry in assay [3] and in assay [2] was “inactive” each time.

Regarding `CN1C2CC(OC(=O)[C@H](CO)c3ccccc3)CC1C1OC12` (some centres undefined), the Potency entry in assay [3] and in assay [2] was “inactive” each time.

With `Cc1ccc(S(=O)(=O)/C=C/C#N)cc1`, the Potency result in assay [1] and in assay [2] was “inactive” throughout.

Turning to `COc1ccc(-c2cc(=O)c3c(O)c(OC)c(OC)cc3o2)cc1O`, the Potency result in assay [1] and in assay [2] was “inactive” each time.

Take `COc1cc2c(CCNC(C)=O)c[nH]c2cc1Cl`: the Potency entry in assay [3] and in assay [2] was “inactive” in each case.

In the case of `CN(CCCOc1ccc(Cc2ccccc2)cc1)CCC(=O)O`, the Potency result in assay [1], in assay [2], in assay [4] and in assay [6] was “inactive” in each case. For the same compound, in assay [5], the compound was classed as inactive.

As for `NCCSSCCN`, the Potency result in assay [1] and in assay [2] was “inactive” in each case.

As to `N[C@H](CCCP(=O)(O)O)C(=O)O`, the Potency entry in assay [3] and in assay [2] was “inactive” throughout.

Turning to `O=C(Nc1cccc(C(=O)Nc2ccc(S(=O)(=O)O)c3cc(S(=O)(=O)O)cc(S(=O)(=O)O)c23)c1)Nc1cccc(C(=O)Nc2ccc(S(=O)(=O)O)c3cc(S(=O)(=O)O)cc(S(=O)(=O)O)c23)c1`, the Potency entry in assay [3] and in assay [2] was “inactive” each time.

On to `O=C(c1cc(O)c(O)c([N+](=O)[O-])c1)c1ccccc1F`, for which the Potency result in assay [1] and in assay [2] was “inactive” each time.

Regarding `CCNC(=O)[C@H]1O[C@@H](n2cnc3c(N)nc(NCCc4ccc(CCC(=O)O)cc4)nc32)[C@H](O)C1O` (some centres undefined), the Potency result in assay [1] and in assay [2] was “inactive” each time.

On to `COc1ccc2c(c1)CCC1C2CC[C@@]2(C)C1CC[C@@H]2NCCCCCCN1C(=O)CCC1=O` (some centres undefined), for which the Potency entry in assay [3] and in assay [2] was “inactive” throughout.

For `CC(C)NC[C@H](O)COc1cccc2[nH]ccc12`, the Potency result in assay [3] and in assay [2] was “inactive” in each case.

Take `O=C(Nc1ccncc1)c1cc([N+](=O)[O-])ccc1Cl`: the Potency result in assay [1] and in assay [2] was “inactive” throughout.

For the compound `CC[C@H]1OC(=O)[C@H](C)C(O[C@H]2C[C@@](C)(OC)[C@@H](O)[C@H](C)O2)[C@H](C)[C@@H](OC2O[C@H](C)C[C@H](N(C)C)[C@H]2O)[C@](C)(O)C[C@@H](C)CN(C)[C@H](C)[C@@H](O)[C@]1(C)O` (some centres undefined), the Potency result in assay [3] and in assay [2] was “inactive” each time.

Take `CC(C)NC[C@@H](O)c1ccc(O)c(O)c1`: the Potency entry in assay [3] and in assay [2] was “inactive” in each case.

`CCCCCCCCCCCCCCCCCC(=O)OC(CC(=O)O)C[N+](C)(C)C` (centres undefined): the Potency result in assay [1] and in assay [2] was “inactive” each time.

On to `CC(C)Cc1ccc([C@H](C)C(=O)O)cc1`, for which the Potency entry in assay [1] and in assay [2] was “inactive” each time.

For the compound `CN(C)c1nc(N)c(C(=O)N=C(N)N)nc1Cl`, the Potency entry in assay [3] and in assay [2] was “inactive” throughout.

With `COCCOc1cc2ncnc(Cl)c2cc1OCCOC`, the Potency result in assay [3] and in assay [2] was “inactive” in each case.

For `N#C/C(=C\c1ccc(O)c(O)c1)C(=O)NCc1ccccc1`, the Potency result in assay [3] and in assay [2] was “inactive” throughout.

For the compound `Nc1nc(Cl)nc2c1ncn2[C@@H]1O[C@H](CO)[C@@H](O)[C@H]1O`, the Potency entry in assay [3] and in assay [2] was “inactive” in each case.

For the compound `C=C[C@@H]1CN2CC[C@@H]1C[C@H]2[C@H](O)c1ccnc2ccc(OC)cc12`, the Potency entry in assay [3] and in assay [2] was “inactive” in each case.

For `CCCCC1C(=O)N(c2ccccc2)N(c2ccc(O)cc2)C1=O` (centres undefined), the Potency entry in assay [3] and in assay [2] was “inactive” in each case.

Regarding `O=C1NC(O)=NC1(c1ccccc1)c1ccccc1`, the Potency result in assay [3] and in assay [2] was “inactive” in each case.

Consider `CC(C)NCC(O)COc1cccc2ccccc12` (centres undefined), for which the Potency result in assay [3] and in assay [2] was “inactive” throughout.

Turning to `CN(C)CCn1nnnc1SCC1=C(C(=O)O)N2C(=O)[C@@H](NC(=O)Cc3csc(N)n3)[C@H]2SC1`, the figures for the Potency in assay [3] and in assay [2] were 4.53 µM (active) and 12.6 µM (active), respectively.

With `NC(=S)c1ccc[n+]([C@@H]2O[C@@H](COP(=O)([O-])OP(=O)(O)OC[C@H]3O[C@@H](n4cnc5c(N)ncnc54)[C@H](OP(=O)(O)O)[C@@H]3O)C(O)C2O)c1` (some centres undefined), the Potency entry in assay [3] and in assay [2] was “inactive” throughout.

Take `O=C(O)CC[C@@H](C(=O)O)N1C(=O)c2ccccc2C1=O`: the Potency entry in assay [3] and in assay [2] was “inactive” throughout.

For the compound `Oc1cc2c(cc1O)CN(C(=S)NCCc1ccc(Cl)cc1)CCC2`, the Potency entry in assay [3] and in assay [2] was “inactive” in each case.

`CN(C)[C@@H]1C(=O)C(C(=O)NCN2CCCC2)=C(O)[C@@]2(O)C(=O)C3=C(O)c4c(O)cccc4[C@@](C)(O)C3C[C@@H]12` (some centres undefined): the Potency entry in assay [3] and in assay [2] was “inactive” each time.

With `N.N.O=C(O)C1(C(=O)O)CCC1.[Pt]`, the Potency entry in assay [3] was “inactive”. Moreover, the Potency in assay [2] is 22.7 µM (active).

As for `CN1CCc2ccccc2Cc2[nH]c3ccccc3c2CC1`, the Potency result in assay [3] and in assay [2] was “inactive” each time.

Regarding `S=c1[nH]c2ccccc2s1`, the Potency result in assay [3] and in assay [2] was “inactive” in each case.

Turning to `Cn1ncc(S(=O)(=O)Cc2ccccc2)c(Br)c1=O`, the Potency result in assay [3] and in assay [2] was “inactive” in each case.

As to `CCCCCCCC/C=C/C(=O)O`, the Potency result in assay [3] and in assay [2] was “inactive” in each case.

For the compound `CN=c1nc(-c2ccccc2)n(-c2ccccc2)s1`, the Potency result in assay [3] and in assay [2] was “inactive” each time.

For `NC(=O)C1=CN(C2OC(COP(=O)(O)OP(=O)(O)OC[C@H]3O[C@@H](n4cnc5c(N)ncnc54)[C@H](OP(=O)(O)O)[C@@H]3O)C(O)C2O)C=CC1` (some centres undefined), the Potency result in assay [3] and in assay [2] was “inactive” throughout.

As for `NS(=O)(=O)C#Cc1ccccc1`, the Potency entry in assay [3] and in assay [2] was “inactive” in each case.

`CC1CN(S(=O)(=O)c2cccc3cnccc23)CCN1` (centres undefined): the Potency entry in assay [3] and in assay [2] was “inactive” throughout.

Regarding `O=C(CCc1ccncc1)NNC(=O)N1Cc2ccccc2Oc2ccc(Cl)cc21`, the Potency entry in assay [3] and in assay [2] was “inactive” each time.

In the case of `CSc1nc(N)c2ncn([C@@H]3O[C@H](COP(=O)(O)OP(=O)(O)OP(=O)(O)O)[C@@H](O)[C@H]3O)c2n1`, the Potency entry in assay [3] and in assay [2] was “inactive” each time.

On to `CCCCCCCCc1ccc(-c2ccc(C(=O)O)cc2)cc1`, for which the Potency entry in assay [3] and in assay [2] was “inactive” in each case.

Turning to `N[C@@H](CC(=O)O)C(=O)O`, the Potency result in assay [3] and in assay [2] was “inactive” each time.

Take `O=C1NC(=O)c2c1c(-c1ccccc1)cc1[nH]c3ccc(O)cc3c21`: the Potency entry in assay [3] and in assay [2] was “inactive” throughout.

As to `O=C(O)c1cc(=O)c2ccccc2[nH]1`, the Potency entry in assay [3] and in assay [2] was “inactive” throughout.

For `O=C(O)CC1CCCc2ccccc2C1O` (centres undefined), the Potency result in assay [3] and in assay [2] was “inactive” each time.
